Data: PubChem BioAssay (NCI)
This is part of a sample that, as a whole, favours compounds with a hit. Of some 83,000 tested, about 20% had one in any assay.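 Negative percent growth values reflect cell death: -40 means 40% of the cells present at the start died, and -100 means all died.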 Active and inactive are the calls of the source. Rule for the calls: active = growth percent below 10; inactive = the rest.

Experiments:
Assay in all cases: NCI-60 one-dose screen, 48 h (100 = growth as untreated, 0 = no growth, -100 = all killed)
Details in all cases: 10 µM unless noted
T-47D breast = tested on: T-47D breast
BT-549 breast = tested on: BT-549 breast
MDA-MB-435 melanoma = tested on: MDA-MB-435 melanoma
SW-620 colon = tested on: SW-620 colon
MCF7 breast = tested on: MCF7 breast
HCT-116 colon = tested on: HCT-116 colon
HCC-2998 colon = tested on: HCC-2998 colon
KM12 colon = tested on: KM12 colon

Measured: growth

Cc1cccc(-c2nc(Nc3ccc4ncsc4c3)c3ccccc3n2)n1
active: MCF7 breast 9.7%
inactive: T-47D breast 34.6% | BT-549 breast 87.9% | MDA-MB-435 melanoma 60.4% | SW-620 colon 79.8% | HCT-116 colon 77.4% | HCC-2998 colon 116% | KM12 colon 63.1%

C/C=C(/C)n1cnc2c(Nc3ccccn3)nc(Cl)nc21
inactive: T-47D breast 93.6% | BT-549 breast 103% | MDA-MB-435 melanoma 107% | SW-620 colon 103% | MCF7 breast 99.9% | HCT-116 colon 104% | HCC-2998 colon 103% | KM12 colon 109%

CCOC(=O)c1c(C)c2c(n1Cc1ccccc1)CSCC2=O
active: T-47D breast 1.4% [100 µM] | BT-549 breast -25.9% [100 µM] | MDA-MB-435 melanoma -9.11% [100 µM] | MCF7 breast -12.8% [100 µM] | HCT-116 colon -17.5% [100 µM] | KM12 colon -4.25% [100 µM]
inactive: SW-620 colon 16.7% [100 µM] | HCC-2998 colon 17% [100 µM]

CCN(CC)c1ccc(/C=N/NC(=O)Cc2ccc(Nc3ccnc(C(F)(F)F)c3)cc2)c(O)c1
inactive: T-47D breast 27.6% | BT-549 breast 41.9% | MDA-MB-435 melanoma 23.9% | SW-620 colon 35.6% | MCF7 breast 20.9% | HCT-116 colon 19.6% | HCC-2998 colon 26.9% | KM12 colon 41%

COc1cc(OC)cc(-c2ccc(-c3ccc(C(=N)N)o3)o2)c1
inactive: T-47D breast 49.3% | BT-549 breast 85.8% | KM12 colon 17.6%
active: MDA-MB-435 melanoma -27.5% | SW-620 colon 2.04% | MCF7 breast 8.92% | HCT-116 colon -8.08% | HCC-2998 colon -36.8%

COc1ccc(Cn2cc3c(c2-c2ccccc2)CCc2cnoc2-3)cc1
inactive: T-47D breast 64.7% | BT-549 breast 45.3% | SW-620 colon 18.3% | MCF7 breast 14.6% | HCC-2998 colon 12.5%
active: MDA-MB-435 melanoma 3.43% | HCT-116 colon 0.167% | KM12 colon 0.62%

CN(C)CCCC1(c2ccc(F)cc2)OCc2cc(-c3cc4ccccc4s3)ccc21 (stereo not drawn)
inactive: BT-549 breast 80.1%
active: T-47D breast -2.98% | MDA-MB-435 melanoma -84.4% | SW-620 colon -70% | MCF7 breast -53.5% | HCT-116 colon -80.6% | HCC-2998 colon -78.4% | KM12 colon -72.1%

COc1cc(OC)c(C(=O)C(CN(C)C)CN(C)C)cc1OC
inactive: BT-549 breast 74.5% | MDA-MB-435 melanoma 80.9% | MCF7 breast 10.6% | HCC-2998 colon 110% | KM12 colon 111%
active: T-47D breast -17.6% | SW-620 colon -83.3% | HCT-116 colon -65.6%

CCN(CC)CCCN1C(=O)c2c(c(C)c3c(oc4ccc(O)cc43)c2C)C1=O
inactive: T-47D breast 87.2% | BT-549 breast 96.6% | MDA-MB-435 melanoma 93.4% | MCF7 breast 65.8% | HCC-2998 colon 67% | KM12 colon 70.7%
active: SW-620 colon -37% | HCT-116 colon -77.9%

C#CCOc1cccc(-c2ncnc3cc(NC(=O)C=C)ccc23)c1
inactive: T-47D breast 37.6% | BT-549 breast 43.5% | MDA-MB-435 melanoma 30% | SW-620 colon 21.4% | MCF7 breast 13.5% | HCT-116 colon 27.2% | HCC-2998 colon 91.5% | KM12 colon 31.1%

Cc1ccc2c(-c3nnc(N)s3)cc(=O)oc2c1C
inactive: T-47D breast 72.9% | BT-549 breast 101% | MDA-MB-435 melanoma 96.1% | SW-620 colon 97.8% | MCF7 breast 93.4% | HCT-116 colon 95.6% | HCC-2998 colon 113% | KM12 colon 105%

COc1ccc(/C(C)=C(/c2ccc(OCCCN(C)C)cc2)c2ccc(OC(=O)c3ccccc3)cc2)cc1
inactive: T-47D breast 49.7% | BT-549 breast 87% | MDA-MB-435 melanoma 85% | SW-620 colon 88.8% | MCF7 breast 31% | HCT-116 colon 48.6% | HCC-2998 colon 88.3% | KM12 colon 75.2%

CC(=O)/C(=C/c1ccc([N+](=O)[O-])cc1)C(=O)c1ccccc1
inactive: T-47D breast 67.6% | BT-549 breast 89.8% | MDA-MB-435 melanoma 77.3% | SW-620 colon 65.4% | MCF7 breast 29.2% | HCT-116 colon 35.7% | HCC-2998 colon 95.2% | KM12 colon 58.9%

N#Cc1cncc(-c2ccc3ncnc(Nc4cccc(Cl)c4)c3c2)c1
inactive: T-47D breast 56.4% | BT-549 breast 69.7% | MDA-MB-435 melanoma 93.4% | SW-620 colon 97.6% | MCF7 breast 75.9% | HCT-116 colon 36.6% | HCC-2998 colon 88.4% | KM12 colon 90.2%

CC(C)(C)n1cc(-c2ccnc(NCCCNS(=O)(=O)c3cccc4ccccc34)c2)c(-c2cccc(F)c2)n1
inactive: T-47D breast 34% | BT-549 breast 65.4% | MDA-MB-435 melanoma 90.4% | SW-620 colon 92.4% | MCF7 breast 52.9% | HCT-116 colon 53.5% | HCC-2998 colon 82.8% | KM12 colon 76.6%

Cc1ccc(C(=O)Nc2cccc(C#Cc3cccc4[nH]nc(N)c34)c2)cc1C(F)(F)F
inactive: T-47D breast 46.3% | BT-549 breast 86.6% | MDA-MB-435 melanoma 62.4% | SW-620 colon 65.4% | MCF7 breast 59.8% | HCT-116 colon 25.2% | HCC-2998 colon 51% | KM12 colon 64.3%

CN(C)CCCNC(=O)c1cncnc1Nc1ccc(OCc2cccc(F)c2)c(Cl)c1
inactive: BT-549 breast 53.6%
active: T-47D breast -17% | MDA-MB-435 melanoma -88.6% | SW-620 colon -67.7% | MCF7 breast -44% | HCT-116 colon -82% | HCC-2998 colon 6.05% | KM12 colon -32.1%

N#Cc1cccc(C2C3=C(COC3=O)N(CCO)c3cc4c(cc32)OCO4)c1 (stereo not drawn)
inactive: T-47D breast 20.8% | BT-549 breast 38.7% | SW-620 colon 16.3% | MCF7 breast 22.4% | HCT-116 colon 17% | HCC-2998 colon 83.5% | KM12 colon 27.9%
active: MDA-MB-435 melanoma 0.432%

O=C(Nc1cc(Cl)ccc1O)c1cccc(Nc2ccnc(C(F)(F)F)c2)c1
inactive: T-47D breast 10.8% | BT-549 breast 34.9% | MDA-MB-435 melanoma 31.2% | SW-620 colon 62.9% | MCF7 breast 26% | HCT-116 colon 26.1% | HCC-2998 colon 25.5% | KM12 colon 36.5%

C/C=C(\C)C(=O)N[C@H]1C(O)C[C@]2(C)C3CC[C@@]4(C)C(CC[C@@H]4C(C)N(C)C)C3CCC2C1O (stereo partly drawn)
inactive: T-47D breast 37.6% | BT-549 breast 88.9% | SW-620 colon 12.9% | MCF7 breast 28.6% | HCC-2998 colon 59.7% | KM12 colon 28.7%
active: MDA-MB-435 melanoma -22.2% | HCT-116 colon 3.85%

COc1ccc(C(=O)Cn2c(C(=O)c3ccc(OC)cc3)nc3ccccc32)cc1
active: MDA-MB-435 melanoma -50% | SW-620 colon 9.77%
inactive: T-47D breast 29.9% | BT-549 breast 31% | MCF7 breast 16% | HCT-116 colon 12.2% | HCC-2998 colon 21.5% | KM12 colon 24.8%

COc1cccc(/C=C/C(=O)c2cccc(Nc3nc(Nc4ccccc4)nc(Nc4ccccc4)n3)c2)c1
inactive: T-47D breast 53.5% | BT-549 breast 99% | MDA-MB-435 melanoma 91.4% | SW-620 colon 40.5% | MCF7 breast 21.9% | HCT-116 colon 12.8% | HCC-2998 colon 21.6% | KM12 colon 62.8%

O=C1/C=C/[C@@H](O)[C@@H]2C[C@@H](O)C[C@H]2/C=C/CCC[C@@H](O)CCO1
inactive: T-47D breast 116% | BT-549 breast 109% | MDA-MB-435 melanoma 87.9% | SW-620 colon 106% | MCF7 breast 95.1% | HCT-116 colon 111% | HCC-2998 colon 100% | KM12 colon 77.1%

C=C1C(=O)O[C@H]2[C@H]1CC/C(COC(=O)/C=C\C(=O)NCc1ccc(Cn3c(=O)sn(CCCl)c3=O)cc1)=C\CC[C@@]1(C)O[C@@H]21
inactive: T-47D breast 84.7% | BT-549 breast 85.5% | MDA-MB-435 melanoma 65.8% | SW-620 colon 31.2% | MCF7 breast 61.8% | HCT-116 colon 68.7% | HCC-2998 colon 117% | KM12 colon 97.1%

O=C(Cc1ccccc1)Nc1cccc(N=Cc2ccccc2O)c1
inactive: T-47D breast 91.8% | BT-549 breast 115% | MDA-MB-435 melanoma 97.8% | SW-620 colon 109% | MCF7 breast 94.4% | HCT-116 colon 108% | HCC-2998 colon 106% | KM12 colon 98.1%

N#Cc1ccc(O)c(C2=NCC(Cc3ccccc3)O2)c1 (stereo not drawn)
active: T-47D breast -1.96%
inactive: BT-549 breast 37.7% | MDA-MB-435 melanoma 64.5% | SW-620 colon 40.2% | MCF7 breast 39% | HCT-116 colon 14.9% | HCC-2998 colon 72.3% | KM12 colon 40.9%

O=c1c2ccccc2c(=O)c2c1sc1c(=O)c3ccc(O)cc3c(=O)c12
active: T-47D breast -27.5% | BT-549 breast -92.6% | MDA-MB-435 melanoma -86.2% | SW-620 colon -71.1% | MCF7 breast -52.2% | HCT-116 colon -29.2% | HCC-2998 colon -60.5% | KM12 colon -31.5%

CC1=C(C(=O)Nc2ccccc2)C(c2ccc3c(c2)OCO3)NC(=S)N1 (stereo not drawn)
inactive: T-47D breast 101% | BT-549 breast 88.1% | MDA-MB-435 melanoma 103% | SW-620 colon 107% | MCF7 breast 99.8% | HCT-116 colon 93.2% | HCC-2998 colon 109% | KM12 colon 103%

COc1cccc(/C=C/C(=O)c2cc3c(N)c(C(=O)Nc4cccc5ccccc45)sc3nc2C)c1
active: MDA-MB-435 melanoma -50.7% | SW-620 colon -1.14% | HCC-2998 colon -23.8%
inactive: T-47D breast 32.3% | BT-549 breast 19.3% | MCF7 breast 13.4% | HCT-116 colon 12.2% | KM12 colon 11%

COC(=O)c1cc(Br)ccc1O
inactive: T-47D breast 119% | BT-549 breast 103% | MDA-MB-435 melanoma 116% | SW-620 colon 114% | MCF7 breast 99.2% | HCT-116 colon 108% | HCC-2998 colon 110% | KM12 colon 126%

CCN1C(=O)N(CC)C2C1NC(=S)N2/N=C/c1ccc(C(F)(F)F)cc1 (stereo not drawn)
active: MDA-MB-435 melanoma 4.45%
inactive: T-47D breast 74.7% | BT-549 breast 71% | SW-620 colon 55.3% | MCF7 breast 33.2% | HCT-116 colon 54.9% | HCC-2998 colon 74% | KM12 colon 56%
